The source of these data is PubChem BioAssay (NCATS).

Molecules are shown by their SMILES. Records with an inconclusive call do not appear. A call without a number means that no potency is given here. Unmarked numbers belong to inactive results. Calls of active or inactive are those of the source. Unless noted, calls come from the whole dose curve.
Potency is the fitted concentration of half-maximal effect.

Chain of Nucleoprotein (Lymphocytic choriomeningitis virus (strain Armstrong)) (P09992 whole entry, looked up): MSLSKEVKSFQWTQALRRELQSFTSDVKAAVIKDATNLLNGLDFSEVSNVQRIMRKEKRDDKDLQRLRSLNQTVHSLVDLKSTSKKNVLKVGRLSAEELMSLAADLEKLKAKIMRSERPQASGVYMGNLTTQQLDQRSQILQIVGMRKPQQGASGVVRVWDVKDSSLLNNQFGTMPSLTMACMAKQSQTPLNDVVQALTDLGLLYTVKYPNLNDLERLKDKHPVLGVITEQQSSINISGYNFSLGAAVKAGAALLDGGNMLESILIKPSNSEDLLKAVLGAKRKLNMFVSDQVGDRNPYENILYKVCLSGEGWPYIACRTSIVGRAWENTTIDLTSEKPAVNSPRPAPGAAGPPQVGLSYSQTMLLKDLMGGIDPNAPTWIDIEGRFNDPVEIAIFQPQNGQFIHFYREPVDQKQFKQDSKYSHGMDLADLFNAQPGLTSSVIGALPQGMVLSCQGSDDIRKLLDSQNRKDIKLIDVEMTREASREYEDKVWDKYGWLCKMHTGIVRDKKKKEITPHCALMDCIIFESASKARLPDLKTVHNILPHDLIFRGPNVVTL

Tested on in the first experiment: not listed separately
In words: qHTS for Inhibitors of the Functional Ribonucleoprotein Complex (vRNP) of Lymphocytic Choriomeningitis Arenaviruses (LCMV): Viability assay - alamar blue signal for LCMV Primary Screen (AID 1347085; calls by dose curve; tested in HEK293 reporter line; note: nearly all actives have a fitted effect of over 80% in size). As to conditions: alamar blue viability counter-screen, LCMV vRNP screen cells; series mostly up to 57.5 µM.
Regarding `COc1cccc(OC)c1`, the Potency result is “inactive”.
Turning to `CC(O)C(C)O` (stereo not given), the Potency result is “inactive”.
The same measure, in the same setting: next, `O=c1[nH]c(=O)n([C@H]2C[C@@H](O)[C@@H](CO)O2)cc1I`: “inactive”.
Same read-out and setting: the result for `COC1=C(C)C(O)=C(C(=O)/C=C/c2ccccc2)C(=O)C1(C)C` reads “inactive”.
On the same count and under the same terms, the result for `COc1ccc(C2CC(=O)c3c(O)cc(O)cc3O2)c(CC=C(C)C)c1OC` (stereo not given) reads “inactive”.
For the molecule `C=C[C@@]1(C)CCC(/C(C)=C/C=C/C(C)(C)O)C[C@@H]1C(=C)C` (stereo not given in full), the Potency result is “inactive”.
In the case of `CC1C(c2ccccc2)OC(=O)N1C` (stereo not given), the Potency entry is “inactive”.
For the molecule `CCOC(=O)c1cccc(C(=O)OCC)n1`, the Potency entry was “inactive”.
Still for that read-out and setting: next, `O=C(O)c1ccccc1`: “inactive”; `COc1ccc(-c2coc3cc(OC(C)=O)c(OC)cc3c2=O)cc1`: “inactive”; `CC1=CCC2C(C1)C2(C)C` (stereo not given): “inactive”.
As for `O=C(O)CCC[C@H](O)\C=C/C=C/C=C/[C@H](O)C/C=C\CCCCCO`, the activity change, negative = lower viability is -25.2% [at 0.757 µM].
Regarding `Nc1nc(Cl)nc2c1ncn2[C@@H]1O[C@H](CO)[C@@H](O)[C@H]1F`, the Potency was 243 nM (active).
Still for that read-out and setting: next, `NC1(Cc2ccc(Cl)cc2)CCN(c2ncnc3[nH]ccc23)CC1`: 7690 nM (active); `CCCCc1ccc(O)cc1`: “inactive”.
Same read-out and setting: next, `O=C1Nc2ccc(Cl)cc2C(C#CC2CC2)(C(F)(F)F)O1` (stereo not given): “inactive”; `OC[C@H]1O[C@@H]2O[C@H]3[C@H](O)[C@@H](O)[C@@H](O[C@H]4[C@H](O)[C@@H](O)[C@@H](O[C@H]5[C@H](O)[C@@H](O)[C@@H](O[C@H]6[C@H](O)[C@@H](O)[C@@H](O[C@H]7[C@H](O)[C@@H](O)[C@@H](O[C@H]8[C@H](O)[C@@H](O)[C@@H](O[C@H]9[C@H](O)[C@@H](O)[C@@H](O[C@H]1[C@H](O)[C@H]2O)O[C@@H]9CO)O[C@@H]8CO)O[C@@H]7CO)O[C@@H]6CO)O[C@@H]5CO)O[C@@H]4CO)O[C@@H]3CO`: “inactive”.
Same read-out and setting: next, `COC(=O)/C=C/c1ccccc1`: “inactive”; `C[C@@H]1C(=O)O[C@H]2[C@H]1CC[C@@]1(C)C(=O)C=C[C@@](C)(O)[C@H]21`: “inactive”; `CC(C)CCOC(=O)CC(C)C`: “inactive”.
In the case of `O=P(O)(O)OC[C@H]1O[C@](O)(COP(=O)(O)O)[C@@H](O)[C@@H]1O`, the Potency entry was “inactive”.
Turning to `COc1cc2c(c(OC)c1OC)-c1c(cc3c(c1OC)OCO3)[C@@H](OC(C)=O)[C@H](C)[C@H](C)C2`, the Potency entry was “inactive”.
As for `C/C(=C/C=C/[C@@H](C)C(=O)O)[C@H]1CN[C@H](C(=O)O)[C@H]1CC(=O)O`, the Potency result is “inactive”.
`COC1=C(OC)[C@]23CCc4ccc(OC)c(OC)c4[C@]2(CCN3C)CC1=O`: the Potency entry is “inactive”.
Take `CCC/C=C/C/C=C/C=C/C=N/NN=O`: the Potency entry was “inactive”.
Still for that read-out and setting: next, `CCCCCCOC(=O)CCC`: “inactive”; `CCNC(=O)CCCC=CC[C@@H]1[C@H](C=CC(O)CCc2ccccc2)[C@@H](O)C[C@@H]1O` (stereo not given in full): “inactive”; `CC(C)=CCc1c(-c2ccc(O)cc2O)oc2cc3c(c(O)c2c1=O)C=CC(C)(C)O3`: “inactive”.
On the same count and under the same terms, the result for `CC(C)CCCC(=O)O` reads “inactive”; that for `CC(C)=CCC/C(C)=C/CC/C(C)=C/COc1ccc2ccc(=O)oc2c1`, “inactive”.
On to `CC(C)C1C(=O)O[C@@H]2CCN3CC=C(COC(=O)[C@](C)(O)[C@]1(C)O)[C@H]23` (stereo not given in full), for which the Potency entry is “inactive”.
On the same count and under the same terms, the result for `C/C=C(/C)C(=O)O[C@H]1[C@@H](O)c2c(ccc3ccc(=O)oc23)OC1(C)C` reads “inactive”; that for `O=C(O)c1cc(N(Cc2ccccc2O)Cc2ccccc2O)ccc1O`, “inactive”.
As to `COc1c(Br)cc(Br)cc1C(=O)O`, the Potency entry is “inactive”.
As to `C=C1C(O)C[C@H]2C(=C)CCC3[C@H](OC(=O)[C@]3(O)CO)[C@@H]12` (stereo not given in full), the Potency result is “inactive”.
For `CN[C@H]1[C@@H](O)[C@@H]2O[C@@H]3O[C@H](C)CC(=O)[C@]3(O)O[C@@H]2[C@@H](NC)[C@H]1O`, the Potency is 2430 nM (active).
Consider `C[C@H]1C[C@H]2[C@@H]3CCC4=CC(=O)C=C[C@]4(C)[C@@H]3C(=O)C[C@]2(C)[C@@]1(O)C(=O)CO`, for which the Potency result is “inactive”.
The same measure, in the same setting: next, `COc1ccc(C2OCC3(O)C(c4ccc(OC)c(OC)c4)OCC23)cc1OC` (stereo not given): “inactive”; `C[C@@H]1O[C@@H](O[C@H]2[C@H](O)[C@@H](O)[C@H](Oc3c(-c4ccc(O)cc4)oc4cc(O)cc(O)c4c3=O)O[C@@H]2CO)[C@H](O)[C@H](O)[C@H]1O`: “inactive”; `O=C1O[C@@H](c2ccc(O)cc2)Cc2cccc(O)c21`: “inactive”.

A further experiment concerns the target Nucleoprotein (Lymphocytic choriomeningitis virus (strain Armstrong)) (UniProt P09992). The experiment is described as follows: qHTS for Inhibitors of the Functional Ribonucleoprotein Complex (vRNP) of Lymphocytic Choriomeningitis Arenaviruses (LCMV): LCMV Primary Screen - GLuc reporter signal (AID 1347086). Note: nearly all actives have a fitted effect of over 70% in size. Particulars: LCMV minigenome vRNP cell assay, Gaussia luciferase reporter; series mostly up to 57.5 µM. (In general: qHTS replaces the single test concentration by a dilution series.)
As for `COc1cccc(OC)c1`, the Potency entry is “inactive”.
The same measure, in the same setting: next, `CC(O)C(C)O` (stereo not given): “inactive”.
On the same count and under the same terms, the result for `O=c1[nH]c(=O)n([C@H]2C[C@@H](O)[C@@H](CO)O2)cc1I` reads “inactive”; that for `COC1=C(C)C(O)=C(C(=O)/C=C/c2ccccc2)C(=O)C1(C)C`, “inactive”.
`COc1ccc(C2CC(=O)c3c(O)cc(O)cc3O2)c(CC=C(C)C)c1OC` (stereo not given): the Potency result was “inactive”.
Still for that read-out and setting: the result for `C=C[C@@]1(C)CCC(/C(C)=C/C=C/C(C)(C)O)C[C@@H]1C(=C)C` (stereo not given in full) reads “inactive”; that for `CC1C(c2ccccc2)OC(=O)N1C` (stereo not given), “inactive”; that for `CCOC(=O)c1cccc(C(=O)OCC)n1`, “inactive”.
The same measure, in the same setting: the result for `O=C(O)c1ccccc1` reads “inactive”.
For `COc1ccc(-c2coc3cc(OC(C)=O)c(OC)cc3c2=O)cc1`, the Potency result is “inactive”.
Still for that read-out and setting: the result for `CC1=CCC2C(C1)C2(C)C` (stereo not given) reads “inactive”.
For the molecule `O=C(O)CCC[C@H](O)\C=C/C=C/C=C/[C@H](O)C/C=C\CCCCCO`, the activity change, negative = inhibition was -1.08% [at 0.757 µM].
With `Nc1nc(Cl)nc2c1ncn2[C@@H]1O[C@H](CO)[C@@H](O)[C@H]1F`, the Potency entry is “inactive”.
The same measure, in the same setting: the result for `NC1(Cc2ccc(Cl)cc2)CCN(c2ncnc3[nH]ccc23)CC1` reads 9680 nM (active); that for `CCCCc1ccc(O)cc1`, “inactive”; that for `O=C1Nc2ccc(Cl)cc2C(C#CC2CC2)(C(F)(F)F)O1` (stereo not given), “inactive”.
Still for that read-out and setting: next, `OC[C@H]1O[C@@H]2O[C@H]3[C@H](O)[C@@H](O)[C@@H](O[C@H]4[C@H](O)[C@@H](O)[C@@H](O[C@H]5[C@H](O)[C@@H](O)[C@@H](O[C@H]6[C@H](O)[C@@H](O)[C@@H](O[C@H]7[C@H](O)[C@@H](O)[C@@H](O[C@H]8[C@H](O)[C@@H](O)[C@@H](O[C@H]9[C@H](O)[C@@H](O)[C@@H](O[C@H]1[C@H](O)[C@H]2O)O[C@@H]9CO)O[C@@H]8CO)O[C@@H]7CO)O[C@@H]6CO)O[C@@H]5CO)O[C@@H]4CO)O[C@@H]3CO`: “inactive”.
Still for that read-out and setting: the result for `COC(=O)/C=C/c1ccccc1` reads “inactive”.
Turning to `C[C@@H]1C(=O)O[C@H]2[C@H]1CC[C@@]1(C)C(=O)C=C[C@@](C)(O)[C@H]21`, the Potency entry is “inactive”.
On the same count and under the same terms, next, `CC(C)CCOC(=O)CC(C)C`: “inactive”; `O=P(O)(O)OC[C@H]1O[C@](O)(COP(=O)(O)O)[C@@H](O)[C@@H]1O`: “inactive”; `COc1cc2c(c(OC)c1OC)-c1c(cc3c(c1OC)OCO3)[C@@H](OC(C)=O)[C@H](C)[C@H](C)C2`: “inactive”.
Regarding `C/C(=C/C=C/[C@@H](C)C(=O)O)[C@H]1CN[C@H](C(=O)O)[C@H]1CC(=O)O`, the Potency entry is “inactive”.
The same measure, in the same setting: the result for `COC1=C(OC)[C@]23CCc4ccc(OC)c(OC)c4[C@]2(CCN3C)CC1=O` reads “inactive”; that for `CCC/C=C/C/C=C/C=C/C=N/NN=O`, “inactive”.
On the same count and under the same terms, next, `CCCCCCOC(=O)CCC`: “inactive”; `CCNC(=O)CCCC=CC[C@@H]1[C@H](C=CC(O)CCc2ccccc2)[C@@H](O)C[C@@H]1O` (stereo not given in full): “inactive”; `CC(C)=CCc1c(-c2ccc(O)cc2O)oc2cc3c(c(O)c2c1=O)C=CC(C)(C)O3`: “inactive”.
Still for that read-out and setting: next, `CC(C)CCCC(=O)O`: “inactive”; `CC(C)=CCC/C(C)=C/CC/C(C)=C/COc1ccc2ccc(=O)oc2c1`: “inactive”; `CC(C)C1C(=O)O[C@@H]2CCN3CC=C(COC(=O)[C@](C)(O)[C@]1(C)O)[C@H]23` (stereo not given in full): “inactive”.
Regarding `C/C=C(/C)C(=O)O[C@H]1[C@@H](O)c2c(ccc3ccc(=O)oc23)OC1(C)C`, the Potency entry was “inactive”.
`O=C(O)c1cc(N(Cc2ccccc2O)Cc2ccccc2O)ccc1O`: the Potency result was “inactive”.
On the same count and under the same terms, next, `COc1c(Br)cc(Br)cc1C(=O)O`: “inactive”; `C=C1C(O)C[C@H]2C(=C)CCC3[C@H](OC(=O)[C@]3(O)CO)[C@@H]12` (stereo not given in full): “inactive”; `CN[C@H]1[C@@H](O)[C@@H]2O[C@@H]3O[C@H](C)CC(=O)[C@]3(O)O[C@@H]2[C@@H](NC)[C@H]1O`: 1720 nM (active).
Still for that read-out and setting: next, `C[C@H]1C[C@H]2[C@@H]3CCC4=CC(=O)C=C[C@]4(C)[C@@H]3C(=O)C[C@]2(C)[C@@]1(O)C(=O)CO`: “inactive”; `COc1ccc(C2OCC3(O)C(c4ccc(OC)c(OC)c4)OCC23)cc1OC` (stereo not given): “inactive”; `C[C@@H]1O[C@@H](O[C@H]2[C@H](O)[C@@H](O)[C@H](Oc3c(-c4ccc(O)cc4)oc4cc(O)cc(O)c4c3=O)O[C@@H]2CO)[C@H](O)[C@H](O)[C@H]1O`: “inactive”.
The same measure, in the same setting: the result for `O=C1O[C@@H](c2ccc(O)cc2)Cc2cccc(O)c21` reads “inactive”.
